Assay outcomes (PubChem BioAssay)
An excerpt weighted towards active compounds, which were near 11% of everything screened.
FLuc inh: Photinus pyralis luciferase inhibition. P08659. purified P. pyralis luciferase, luminescence, biochemical. Potency, µM (titrated, usually from 115 µM), usual class: inhibitors. hit rate 2.5% among 76,000; note: nearly all actives have a fitted effect of over 65% in size
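Inhibitors were tested against purified firefly luciferase in a biochemical, low-substrate format (both substrates at 10uM) and luminescence measured with a CCD imager.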
HEK293 tox: kills HEK 293 cells; hit rate 6.6% among 94,000; Potency, µM (titrated, usually from 115 µM), without a hit: at the highest dose activity change, negative = cytotoxicity, hits mostly inhibitors; AID 1345083; HEK 293 viability, ATP luminescence (CellTiter-Glo), 48-72 h; note: nearly all actives have a fitted effect of over 60% in size
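Viability of HEK 293 cells, plated at 250 cells/well, was judged by cellular ATP after compound treatment for 48 or 72 hr. Luminescence was imaged 10 min after CellTiter-Glo addition at room temperature.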
NIH3T3 tox: NIH 3T3 cell cytotoxicity; NIH 3T3 viability, CellTiter-Glo ATP luminescence, 48-72 h; Potency, µM (series often up to 96.7 µM), without a hit: at the top dose activity change, negative = cytotoxicity, usual class: inhibitors; hit rate 4.3% among 94,000; note: nearly all actives have a fitted effect of over 55% in size
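ATP-dependent luminescence (CellTiter-Glo) served as the viability signal for NIH 3T3 cells treated with compound for 48 or 72 hr at 37 °C.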
NPR1 antag: human Npr1 receptor antagonism; P16066; HEK293 hNpr1 GloSensor cGMP, ANP-stimulated luminescence; Potency, µM (doses to about 46.3 µM), inactives show at the highest dose activity change, negative = inhibition, actives largely listed as inhibitors; hit rate 1.6% among 76,000; AID 1347048; calls by dose curve; note: nearly all actives have a fitted effect of over 60% in size
Target sequence (P16066 whole entry, looked up): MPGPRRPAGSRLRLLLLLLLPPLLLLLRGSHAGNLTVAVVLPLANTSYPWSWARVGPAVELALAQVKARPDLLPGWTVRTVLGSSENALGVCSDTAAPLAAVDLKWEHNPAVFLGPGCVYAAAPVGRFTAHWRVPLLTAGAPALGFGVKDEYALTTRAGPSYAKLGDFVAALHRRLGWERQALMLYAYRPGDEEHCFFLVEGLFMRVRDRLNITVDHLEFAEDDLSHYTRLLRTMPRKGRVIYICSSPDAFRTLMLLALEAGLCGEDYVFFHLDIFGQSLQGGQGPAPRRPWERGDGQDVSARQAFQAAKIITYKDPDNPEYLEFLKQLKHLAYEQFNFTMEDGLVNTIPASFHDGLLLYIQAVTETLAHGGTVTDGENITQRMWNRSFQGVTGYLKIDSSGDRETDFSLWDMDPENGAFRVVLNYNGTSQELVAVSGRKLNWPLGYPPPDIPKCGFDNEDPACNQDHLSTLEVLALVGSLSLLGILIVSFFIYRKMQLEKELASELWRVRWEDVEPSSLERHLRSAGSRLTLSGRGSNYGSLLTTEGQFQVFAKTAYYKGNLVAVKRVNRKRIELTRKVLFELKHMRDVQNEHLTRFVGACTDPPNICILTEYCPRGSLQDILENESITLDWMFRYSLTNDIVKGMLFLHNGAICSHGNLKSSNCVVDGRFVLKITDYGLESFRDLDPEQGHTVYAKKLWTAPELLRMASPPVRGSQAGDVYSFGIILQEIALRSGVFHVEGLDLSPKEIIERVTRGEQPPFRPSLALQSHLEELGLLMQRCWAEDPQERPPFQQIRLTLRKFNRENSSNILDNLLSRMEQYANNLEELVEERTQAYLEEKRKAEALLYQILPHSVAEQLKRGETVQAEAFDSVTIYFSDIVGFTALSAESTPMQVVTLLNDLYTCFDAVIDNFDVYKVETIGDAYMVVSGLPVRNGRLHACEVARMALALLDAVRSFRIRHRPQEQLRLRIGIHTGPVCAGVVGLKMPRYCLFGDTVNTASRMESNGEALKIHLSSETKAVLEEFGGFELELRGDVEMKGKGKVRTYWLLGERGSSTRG
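HEK293 cells stably expressing human Npr1 and cGMP GloSensor pGS-40F, loaded 2 h with 2% GloSensor reagent, given compound 30 min at room temperature. Luminescence read before and 20 min after 0.1 nM hNppA.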
* = called active by the depositor; i = inactive; ? = inconclusive; . = no result given; [ ] = remark or other dose. Unless noted, calls come from the whole dose curve; as a rule, active = well fitted curve in the direction sought with a large enough effect; inconclusive = small, poorly fitted or top-dose-only effect, or another doubt; inactive = no such curve, though single readings can be large; an effect the other way counts as inactive or inconclusive. % is set by controls: 0 for no effect and ±100 for the full control effect; potency is the fitted concentration of half-maximal effect.

SMILES | FLuc inh | HEK293 tox | NIH3T3 tox | NPR1 antag
CCN1C(=O)CN(C(=O)c2ccsc2)CC12CCOCC2 | . | 4% | -2% | .
Cc1ccc(CC(=O)N2CCC(c3n[nH]c(=O)n3-c3ccccc3)CC2)cc1 | i | -7% | 35µM* | 0%
COCCNC(=O)CC(c1ccc(Cl)cc1)c1c[nH]c2ccc([N+](=O)[O-])cc12 (stereo not drawn) | i | 40µM* | ? | ?
Cc1ccc(C(=O)NC2CCN(c3cc(-c4ccc(F)cc4)[nH]n3)C2)cc1 (stereo not drawn) | i | ? | ? | -15%
CNC(=O)N1CCC2(CC1)CC(Cc1ccc(C)cc1)CCO2 (stereo not drawn) | . | ? | -26% | .
O=c1c2c(n(Cc3cccnc3)n1-c1ccccc1)CN(CC1CC1)CC2 | i | -21%[172 µM] | 28µM* | -4%[70.6 µM]
COc1ccccc1-c1cc(-c2ccncc2)c2cncn2c1 | i | 89µM* | 11µM* | -23%[70.6 µM]
COc1cccc(-c2ccc(C(=O)N3CCC(NC(=O)C(C)(C)C)CC3)cc2)c1 | . | ? | 40µM* | .
COc1ccc(NC(=O)N2C[C@@H](F)C[C@H]2C(=O)N2CCc3ccccc3C2)cc1 | . | 2% | -10% | .
CCCS(=O)(=O)N1CCCC1c1nc2ccccc2s1 (stereo not drawn) | i | ? | -29% | 9%
O=C(NC1CC1)c1ccc2nc(-c3cccnc3Cl)oc2c1 | . | -25% | -30% | .
Cc1ccc([S+](=O)([O-])NCCNC(=O)c2ccc(-c3cncnc3)cc2)cc1 | . | -28% | -28% | .
O=C(CCn1cncn1)N1CCOc2c(O)cc(-c3cccc(Cl)c3)cc2C1 | i | ? | ? | 7%
CSc1cccc(NC(=O)O[C@@H]2CC[C@]3(C)C(CC[C@@H](O)[C@H]3CC(=O)NCc3ccccc3)[C@]2(C)CO)c1 (stereo partly drawn) | i | 35µM* | 40µM* | -20%
CN(C)S(=O)(=O)N1CC(n2cnnc2C2CCCO2)C1 (stereo not drawn) | . | -15% | -12% | .
COc1ccc(C(=O)N2CCC3(CC2)CC(C(C)C)=NO3)cc1 | i | -19%[172 µM] | 100µM* | -7%[70.6 µM]
CC(C)CCN1CCOc2cc(C(=O)Nc3nccs3)ccc2C1 | ? | 100µM* | ? | -18%[70.6 µM]
O=C(NC1CCN(c2cc(-c3ccc(Cl)cc3)[nH]n2)CC1)c1ccncc1 | i | 28µM* | ? | ?
CC(C)(C)C(=O)N1CCCC(C(=O)N2CCCC2c2nc3ccncc3[nH]2)C1 (stereo not drawn) | . | -12% | -24% | .
CCS(=O)(=O)N1CCCN(Cc2ccncc2)C(c2ccccc2)CC(=O)NCC1 (stereo not drawn) | i | ? | -19% | -2%
COc1ccc(C(=O)NC2CCN(c3cc(-c4ccc(F)cc4)[nH]n3)CC2)cc1 | i | ? | -1% | -4%
N#Cc1ccc(S(=O)(=O)N2CC(n3cc(C(=O)N4CCOCC4)nn3)C2)cc1 | . | 2% | -15% | .
CC(=O)Nc1ccc(S(=O)(=O)NC[C@@H]2C=C(C)[C@H](CC(=O)N3CCCC3)C[C@H]2C(C)C)cc1 | i | -22% | ? | 2%
Cc1csc(NC(=O)c2nc3c(o2)CCN(CC2CCCC2)CC3)n1 | 28µM* | ? | ? | -3%[70.6 µM]
Cn1ncc2c(C(=O)NCc3cccnc3)cc(-c3ccc([S+](C)(=O)[O-])cc3)nc21 | . | -5% | ? | .
SMILES | FLuc inh | HEK293 tox | NIH3T3 tox | NPR1 antag
O=C1CCN(C(=O)C2CCN(Cc3c[nH]c4ccccc34)CC2)CCCCCCN1 | i | i | -13% | -1%
Cc1nn(-c2ccc(C(C)C)cc2)c(C)c1[C@@H]1C=C[C@@H](NCc2ccc(F)cc2)C1 | 22µM* | 8.9µM* | 7.1µM* | ?
COCC(=O)N1CCCC(C(=O)N2CCC(N3CCOCC3=O)CC2)C1 (stereo not drawn) | . | i | 2% | .
Cc1ccc(CN2CC[C@H](c3nc4ccc(C(F)(F)F)cc4[nH]3)C2)cc1 | i | 40µM* | 28µM* | ?
Cc1cc2cc(-c3c(C)noc3C)nc(Nc3ccccc3)c2o1 | i | ? | 32µM* | -8%[70.6 µM]
Cc1ccc(-c2cccc(CN3CCCC(NC(=O)c4c(C)noc4C)C3)c2)cc1Cl (stereo not drawn) | . | 22µM* | ? | .
Cc1cc(Cl)ccc1-n1nc(C)c([C@@H]2C=C[C@@H](NC(=O)CCC(=O)O)C2)c1C | 40µM* | -4%[172 µM] | 1%[138 µM] | 1%[70.6 µM]
CCN1c2cc(C(=O)Nc3ccc(N4CCOCC4)cc3)ccc2C(=O)N2CCCCC21 (stereo not drawn) | i | ? | 20µM* | 0%
Cc1ccccc1N1CCN(C(=O)c2nnn3c2COC(c2ccc(Cl)cc2)C3)CC1 (stereo not drawn) | i | 0% | 0% | 4%
COc1ccc([C@H]2C[C@@H](O)[C@@H](O)[C@@H]2NCc2cnn(C)c2)cc1 | i | -12%[172 µM] | -7%[138 µM] | -3%[70.6 µM]
Cc1ccc2c(n1)N(C)[C@H](CO)CCN(Cc1ccc(C(C)C)cc1)C2 | i | 63µM* | ? | -16%[70.6 µM]
CCOC(=O)C1CCCN(C(=O)c2cn3cc(-c4ccc(F)cc4)sc3n2)C1 (stereo not drawn) | . | -6% | -19% | .
Cc1nc(CN2CC3(CCN(C)C3)c3cc(C(=O)NCc4ccccc4)ccc32)cs1 (stereo not drawn) | i | 112µM* | ? | -7%[70.6 µM]
N[S+](=O)([O-])c1ccc2c(c1)OCCN(Cc1ccccc1Cl)C2 | i | ? | -28%[138 µM] | -9%[70.6 µM]
Cc1ccc(-c2cc3c(=O)n(CCNC(=O)c4ccc(Cl)cc4)ccn3n2)c(C)c1 | i | 40µM* | ? | -26%
CC1=C[C@@H](CN2CCC(C(N)=O)CC2)[C@H](C(C)C)C[C@H]1Cc1nnc(-c2ccc(C)cc2)o1 | i | 35µM* | 32µM* | 9%
COc1ccc(CC(=O)NC2CCCN(Cc3ccc(-c4cncnc4)cc3)C2)cc1 (stereo not drawn) | . | ? | -29% | .
COc1ccc(NC(=O)CCC2CCCN(C(=O)c3ccccc3SC)C2)cc1Cl (stereo not drawn) | ? | ? | ? | 13µM*
COC(=O)N1CCN(CCn2nc3n(c2=O)CCCC3)CC1 | . | 0%[172 µM] | -16%[138 µM] | .
O=C(c1ccc[nH]c1=O)N1CCC(n2cc(-c3nc(-c4ccccc4)no3)nn2)CC1 | ? | 6% | -28% | -14%
Cc1cc(C)cc(-c2ccc(CN3CCCC3C(=O)NCCc3ccccc3)cc2)c1 (stereo not drawn) | . | 40µM* | 32µM* | .
CNC(=O)c1cc(C2CC2)nc2onc(C3CCCN(C(=O)c4ccccc4)C3)c12 (stereo not drawn) | . | -15% | -18% | .
Cn1ncc2c(C(=O)NCC(F)F)cc(-c3ccccc3C(F)(F)F)nc21 | . | -9% | ? | .
OCC1(CCCc2ccccc2)CCN(Cc2ccc(-n3cccn3)cc2)CC1 | i | ? | 40µM* | ?
CC(C)Cc1cnc(C2CCCN(C(=O)OC(C)(C)C)C2)[nH]1 (stereo not drawn) | . | ? | 89µM* | .
COCCCn1c(=O)c(C(=O)N2CCN(C(=O)c3ccc(Cl)nc3)CC2)nc2cccnc21 | . | i | -22% | .
